Reference: PubChem BioAssay (Tox21)
Results filed as inconclusive are left out. A call without a number means that no potency is given here. Activity calls are given as the source filed them. Unless noted, calls follow the shape of the dose curve; as a rule, active = well fitted curve in the direction sought with a large enough effect in the repeat runs; inconclusive = weak or mixed curves; inactive = no such curve, though single readings can be large; an effect the other way counts as inactive or inconclusive.

Legend:
[1] = qHTS assay to identify small molecule antagonists of the glucocorticoid receptor (GR) signaling pathway - cell viability counter screen (AID 720693); also: nearly all actives have a fitted effect of over 55% in size
[2] = qHTS assay for identifying genotoxic compounds that show differential cytotoxicity against isogenic chicken DT40 cell lines with known DNA damage response pathways - wild type cell line (AID 743012); also: nearly all actives have a fitted effect of over 60% in size
Summary of the method: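 CellTiter-Glo luminescence readout of viability in wild type DT40 cells after 40 h compound exposure at 37 C/5% CO2; 300 cells/well; reagent incubated 30 min at room temperature before reading.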

[3] = qHTS assay for identifying genotoxic compounds that show differential cytotoxicity against isogenic chicken DT40 cell lines with known DNA damage response pathways - Rev3 mutant cell line (AID 743014); also: nearly all actives have a fitted effect of over 55% in size
[4] = qHTS assay for identifying genotoxic compounds that show differential cytotoxicity against isogenic chicken DT40 cell lines with known DNA damage response pathways - Rad54/Ku70 mutant cell line (AID 743015); also: nearly all actives have a fitted effect of over 60% in size
[5] = qHTS assay to identify small molecule antagonists of the androgen receptor (AR) signaling pathway - cell viability counter screen (AID 743033; also: nearly all actives have a fitted effect of over 45% in size)
[6] = qHTS assay to identify small molecule antagonists of the androgen receptor (AR) signaling pathway using the MDA cell line - cell viability counter screen (AID 743041; also: nearly all actives have a fitted effect of over 45% in size)
Summary of the method: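 Viability read by CellTiter-Fluor fluorescence in the same wells as the antagonist screen, added after 15.5 h of a 16 h, 37C exposure. Human breast carcinoma MDA-kb2 AR-luc cells, compounds co-dosed with agonist R1881.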

[7] = qHTS assay to identify small molecule antagonists of the thyroid receptor (TR) signaling pathway - cell viability counter screen (AID 743064); also: nearly all actives have a fitted effect of over 50% in size
Summary of the method: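 In rat pituitary GH3.TRE-Luc reporter cells co-exposed to compound and 1 nM T3 for 23.5 h, cytotoxicity was assessed with CellTiter-Fluor in the same wells, read by fluorescence.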

[8] = qHTS assay to identify small molecule antagonists of the thyroid receptor (TR) signaling pathway (AID 743065); also: series mostly up to about 70 µM; nearly all actives have a fitted effect of over 55% in size
Summary of the method: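 Antagonism measured as loss of luciferase signal in GH3 cells stably carrying a TRE-luciferase reporter, co-treated with compound and T3 (1 nM final) for 23.5 h at 37 C. Viability was read in the same well by CellTiter-Fluor.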

[9] = test system: thyroid hormone receptor (rat, GH3 cells); test: qHTS assay to identify small molecule agonists of the thyroid receptor (TR) signaling pathway (AID 743066; calls by dose curve)
[10] = biological target: Estrogen receptor (Homo sapiens) (UniProt P03372); test: qHTS assay to identify small molecule antagonists of the estrogen receptor alpha (ER-alpha) signaling pathway (AID 743069; active = well fitted curve in the direction sought with a large enough effect in the signal ratio in the repeat runs, not every such curve was filed as active; the % refers to the signal ratio)
Estrogen receptor (Homo sapiens), sequence (P03372 whole entry, looked up): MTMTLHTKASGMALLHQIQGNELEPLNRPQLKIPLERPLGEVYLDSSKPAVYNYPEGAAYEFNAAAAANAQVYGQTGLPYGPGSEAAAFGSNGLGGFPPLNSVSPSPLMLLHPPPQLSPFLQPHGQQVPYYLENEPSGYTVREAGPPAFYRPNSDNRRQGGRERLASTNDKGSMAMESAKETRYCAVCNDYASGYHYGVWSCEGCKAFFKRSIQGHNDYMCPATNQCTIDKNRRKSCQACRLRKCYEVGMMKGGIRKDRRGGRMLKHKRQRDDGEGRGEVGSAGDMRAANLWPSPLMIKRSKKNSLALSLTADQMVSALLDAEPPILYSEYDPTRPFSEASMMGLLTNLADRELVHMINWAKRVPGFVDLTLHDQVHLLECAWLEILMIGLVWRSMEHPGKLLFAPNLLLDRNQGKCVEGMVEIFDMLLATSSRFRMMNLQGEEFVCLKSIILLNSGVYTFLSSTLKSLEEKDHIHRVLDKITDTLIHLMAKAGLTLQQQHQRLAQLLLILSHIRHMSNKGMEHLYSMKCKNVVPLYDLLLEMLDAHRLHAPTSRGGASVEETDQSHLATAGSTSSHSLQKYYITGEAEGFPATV
Summary of the method: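 Antagonist mode: compounds in DMSO were co-added with 17beta-estradiol to ER-alpha-bla HEK293 cells (2% charcoal-stripped serum) and left 18 h at 37C. Reporter inhibition was measured as FRET fluorescence after 2 h LiveBLAzer substrate at room temperature.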

[11] = qHTS assay to identify small molecule antagonists of the estrogen receptor alpha (ER-alpha) signaling pathway - cell viability counter screen (AID 743074; calls by dose curve;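 also: HEK293 cells carrying ER-alpha-UAS-bla reporter stimulated with 17beta-estradiol; nearly all actives have a fitted effect of over 45% in size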)
[12] = biological target: Estrogen receptor (Homo sapiens) (UniProt P03372); test: qHTS assay to identify small molecule agonists of the estrogen receptor alpha (ER-alpha) signaling pathway (AID 743075; calls by dose curve;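 also: HEK293 GripTite cells with ER-alpha and UAS-driven beta-lactamase reporter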)
[13] = biological target: Estrogen receptor (Homo sapiens) (UniProt P03372); test: qHTS assay to identify small molecule agonists of the estrogen receptor alpha (ER-alpha) signaling pathway using the BG1 cell line (AID 743079); also: nearly all actives have a fitted effect of over 20% in size; also: potency is read from the fitted curve at half-maximal effect
[14] = qHTS assay to identify small molecule antagonists of the estrogen receptor alpha (ER-alpha) signaling pathway using the BG1 cell line (AID 743080; calls by dose curve;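 also: BG1 cells stimulated with 17beta-estradiol alongside compound; series mostly up to about 70 µM; nearly all actives have a fitted effect of over 25% in size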)
Summary of the method: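 Luminescence from a 4×ERE-luciferase reporter in BG1-Luc-4E2 cells served as read-out. Cells, pre-cultured 5 days in stripped-serum phenol-red-free medium, were exposed to compound with 17beta-estradiol co-stimulation for 21.5 h at 37 C.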

[15] = qHTS assay to identify small molecule antagonists of the estrogen receptor alpha (ER-alpha) signaling pathway using the BG1 cell line - cell viability counter screen (AID 743081);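 also: compound given together with 17beta-estradiol as the ER stimulus; series mostly up to about 70 µM; nearly all actives have a fitted effect of over 45% in size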
[16] = biological target: Aromatase (Homo sapiens) (UniProt P11511); test: qHTS assay to identify aromatase inhibitors (AID 743083); also: series mostly up to about 70 µM; nearly all actives have a fitted effect of over 55% in size
Aromatase (Homo sapiens), sequence (P11511 whole entry, looked up): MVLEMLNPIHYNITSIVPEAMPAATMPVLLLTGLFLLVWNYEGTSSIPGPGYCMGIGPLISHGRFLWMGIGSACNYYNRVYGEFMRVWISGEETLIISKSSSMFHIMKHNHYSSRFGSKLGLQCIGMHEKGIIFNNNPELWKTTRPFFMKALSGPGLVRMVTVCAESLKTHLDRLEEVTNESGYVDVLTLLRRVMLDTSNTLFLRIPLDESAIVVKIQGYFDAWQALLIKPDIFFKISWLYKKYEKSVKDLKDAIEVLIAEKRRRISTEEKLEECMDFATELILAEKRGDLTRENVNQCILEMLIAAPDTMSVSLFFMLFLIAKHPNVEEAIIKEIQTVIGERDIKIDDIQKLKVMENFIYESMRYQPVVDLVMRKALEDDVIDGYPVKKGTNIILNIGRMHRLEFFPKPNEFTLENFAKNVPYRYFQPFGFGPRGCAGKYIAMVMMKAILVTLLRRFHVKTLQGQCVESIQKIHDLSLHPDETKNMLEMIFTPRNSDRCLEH

[17] = qHTS assay to identify aromatase inhibitors - cell viability counter screen (AID 743084)
[18] = biological target: Androgen receptor (Homo sapiens) (UniProt P10275); test: qHTS assay to identify small molecule antagonists of the androgen receptor (AR) signaling pathway (AID 743035; active = well fitted inhibition curve with a large enough effect in the signal ratio in the repeat runs, not every such curve was filed as active; the % refers to the signal ratio)
Androgen receptor (Homo sapiens), sequence (P10275 whole entry, looked up): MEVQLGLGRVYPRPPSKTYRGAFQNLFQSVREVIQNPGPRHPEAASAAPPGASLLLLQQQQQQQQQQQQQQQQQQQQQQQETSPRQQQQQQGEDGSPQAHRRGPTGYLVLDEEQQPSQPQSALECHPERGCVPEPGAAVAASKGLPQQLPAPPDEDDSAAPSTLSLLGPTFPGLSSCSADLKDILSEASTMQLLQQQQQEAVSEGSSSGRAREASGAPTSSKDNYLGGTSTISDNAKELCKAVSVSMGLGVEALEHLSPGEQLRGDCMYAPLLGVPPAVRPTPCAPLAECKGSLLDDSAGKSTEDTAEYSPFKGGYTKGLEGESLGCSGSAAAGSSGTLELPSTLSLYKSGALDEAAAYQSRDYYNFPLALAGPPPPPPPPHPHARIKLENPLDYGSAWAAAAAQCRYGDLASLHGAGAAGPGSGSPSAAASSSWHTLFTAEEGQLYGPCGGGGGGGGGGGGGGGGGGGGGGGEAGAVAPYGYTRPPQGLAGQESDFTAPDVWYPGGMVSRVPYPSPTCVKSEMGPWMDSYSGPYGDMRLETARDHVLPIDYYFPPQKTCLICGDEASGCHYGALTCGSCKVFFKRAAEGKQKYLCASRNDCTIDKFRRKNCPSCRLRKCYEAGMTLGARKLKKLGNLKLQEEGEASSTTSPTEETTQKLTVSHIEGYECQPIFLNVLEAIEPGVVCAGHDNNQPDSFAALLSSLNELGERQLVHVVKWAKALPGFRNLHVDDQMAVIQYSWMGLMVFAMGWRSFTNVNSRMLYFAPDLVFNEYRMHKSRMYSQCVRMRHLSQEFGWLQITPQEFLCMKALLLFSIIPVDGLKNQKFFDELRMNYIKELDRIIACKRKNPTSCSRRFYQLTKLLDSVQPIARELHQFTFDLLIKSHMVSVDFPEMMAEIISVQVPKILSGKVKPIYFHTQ
Summary of the method: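 AR-bla HEK293 reporter cells; 4 h settle at 37C/5% CO2; compound + R1881 agonist, 16 h at 37C; LiveBLAzer B/G FRET substrate 2 h RT; fluorescence intensity read. qHTS format.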

[19] = biological target: Androgen receptor (Homo sapiens) (UniProt P10275); test: qHTS assay to identify small molecule agonists of the androgen receptor (AR) signaling pathway (AID 743036; active = well fitted activation curve with a large enough effect in the signal ratio in the repeat runs, with a control signal flat, not every such curve was filed as active; the % refers to the signal ratio)
Summary of the method: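 Cell-based FRET reporter assay: HEK293 line with a UAS-beta-lactamase construct, compounds added in DMSO, 16 h exposure at 37C, then 2 h substrate step at room temperature and fluorescence intensity read.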

[20] = biological target: Androgen receptor (Homo sapiens) (UniProt P10275); test: qHTS assay to identify small molecule agonists of the androgen receptor (AR) signaling pathway using the MDA cell line (AID 743040; also: nearly all actives have a fitted effect of over 20% in size)
Summary of the method: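 Luciferase agonist assay: 16 h compound exposure at 37C without CO2 in MDA-kb2 AR-luc cells, whose MMTV promoter responds to both AR and GR. Luminescence measured after 30 min room-temperature incubation with ONE-Glo.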

SMILES | outcome [1] | Potency [2] | Potency [3] | Potency [4] | outcome [5] | Potency [6] | Potency [7] | Potency [8] | outcome [9] | outcome [10] | outcome [11] | Potency [12] | Potency [13] | outcome [14] | Potency [15] | outcome [16] | Potency [17] | outcome [18] | outcome [19] | Potency [20]
C[C@H]1[C@@H](c2ccccc2)NC(=O)N1C | inactive | inactive | inactive | inactive | inactive | inactive | inactive | inactive | inactive | inactive | inactive | inactive | inactive | inactive | inactive | inactive | inactive | – | – | –
CCCCCCCCCCCCCCCCCCOCCO | inactive | inactive | inactive | inactive | inactive | inactive | inactive | inactive | inactive | inactive | inactive | inactive | inactive | inactive | inactive | inactive | inactive | – | – | –
CCCCCCCCCCOC(C)=O | inactive | inactive | inactive | inactive | inactive | inactive | inactive | inactive | inactive | inactive | inactive | inactive | 61.1 µM (active) | inactive | inactive | inactive | inactive | – | – | –
CC(C)[C@H]1CC[C@H](C)C[C@@H]1O | inactive | inactive | inactive | inactive | inactive | inactive | inactive | inactive | inactive | – | inactive | – | – | – | inactive | inactive | inactive | inactive | inactive | inactive
Cn1nnc2c(C(N)=O)ncn2c1=O | inactive | inactive | inactive | inactive | inactive | inactive | inactive | inactive | inactive | inactive | inactive | inactive | inactive | inactive | inactive | inactive | inactive | – | – | –
CCC(C)OC(C)CC (stereo not drawn) | inactive | inactive | inactive | inactive | inactive | – | inactive | inactive | inactive | inactive | inactive | inactive | inactive | inactive | inactive | inactive | inactive | inactive | inactive | inactive
CCC[C@@H]1C[C@@H](C(=O)N[C@@H]([C@H]2O[C@H](SC)[C@H](O)[C@@H](O)[C@H]2O)[C@@H](C)O)N(C)C1 | inactive | inactive | inactive | inactive | inactive | inactive | inactive | inactive | inactive | inactive | inactive | inactive | inactive | inactive | inactive | inactive | inactive | – | – | –
CC(=O)c1cc(C)oc1C | inactive | inactive | inactive | inactive | inactive | inactive | inactive | inactive | inactive | – | inactive | – | – | – | inactive | inactive | inactive | inactive | inactive | inactive
CC1=C(C(=O)O)N2C(=O)[C@@H](NC(=O)[C@H](N)c3ccccc3)[C@H]2SC1 | inactive | inactive | inactive | inactive | inactive | inactive | inactive | inactive | inactive | inactive | inactive | inactive | inactive | inactive | inactive | – | inactive | – | – | –
CC12CCC(C1)C(C)(C)C2O (stereo not drawn) | inactive | inactive | inactive | inactive | inactive | inactive | inactive | inactive | inactive | inactive | inactive | inactive | inactive | inactive | inactive | inactive | inactive | – | – | –
CC(=O)O[C@H]1C[C@@H]2CC[C@@]1(C)C2(C)C | inactive | inactive | inactive | inactive | inactive | inactive | inactive | – | – | – | inactive | – | – | – | inactive | inactive | inactive | inactive | inactive | inactive
CC1(C)O[C@H]2CC(=O)OC[C@]23[C@H]2CC[C@@]4(C)[C@H](c5ccoc5)OC(=O)[C@H]5O[C@]54[C@]2(C)C(=O)C[C@@H]13 | inactive | inactive | inactive | inactive | inactive | inactive | inactive | inactive | inactive | inactive | inactive | inactive | 13.3 µM (active) | – | – | inactive | inactive | – | – | –
COC(=O)c1cc(Cl)cc(Cl)c1 | inactive | inactive | inactive | inactive | inactive | inactive | inactive | inactive | inactive | inactive | inactive | inactive | inactive | inactive | inactive | inactive | inactive | inactive | – | inactive
CC1=C(C(=O)O)N2C(=O)[C@@H](NC(=O)[C@H](N)C3=CCC=CC3)[C@H]2SC1 | inactive | inactive | inactive | inactive | inactive | inactive | inactive | inactive | inactive | inactive | – | inactive | inactive | inactive | – | inactive | inactive | – | – | –
CCCSSCCC | inactive | inactive | inactive | inactive | inactive | inactive | inactive | inactive | inactive | inactive | inactive | inactive | inactive | inactive | inactive | inactive | inactive | – | – | –
CCCCOC(=O)C(C)O (stereo not drawn) | inactive | inactive | inactive | inactive | inactive | inactive | inactive | inactive | inactive | inactive | inactive | inactive | inactive | inactive | inactive | inactive | inactive | – | – | –
O=C1CCCCO1 | inactive | inactive | inactive | inactive | inactive | inactive | inactive | inactive | inactive | inactive | inactive | inactive | inactive | inactive | inactive | inactive | inactive | – | – | –
